# Jurkat NFkB inh: inhibitors of induced NF-kB luciferase reporter, primary screen, TCR NF-kB activation inhibitor project, cell-based, luminescence, uHTS; Jurkat, PMA/ionomycin-induced NF-kB luciferase reporter; inhibition, % at 4 µM; 330,000 tested, 0.53% active; in the data active means inhibition above about 50%
# Mdm2-MdmX inh: inhibitors of human Mdm2-MdmX association, primary screen, cell-based, luminescence, split luciferase, SaOS-2, uHTS. SaOS-2 split-luciferase Mdm2/MdmX complementation. inhibition, % at 8 µM. 330,000 tested, 3% active;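 active means inhibition of at least 50% at 8 µM in the primary screen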
# Target sequence (O15151 whole entry, looked up): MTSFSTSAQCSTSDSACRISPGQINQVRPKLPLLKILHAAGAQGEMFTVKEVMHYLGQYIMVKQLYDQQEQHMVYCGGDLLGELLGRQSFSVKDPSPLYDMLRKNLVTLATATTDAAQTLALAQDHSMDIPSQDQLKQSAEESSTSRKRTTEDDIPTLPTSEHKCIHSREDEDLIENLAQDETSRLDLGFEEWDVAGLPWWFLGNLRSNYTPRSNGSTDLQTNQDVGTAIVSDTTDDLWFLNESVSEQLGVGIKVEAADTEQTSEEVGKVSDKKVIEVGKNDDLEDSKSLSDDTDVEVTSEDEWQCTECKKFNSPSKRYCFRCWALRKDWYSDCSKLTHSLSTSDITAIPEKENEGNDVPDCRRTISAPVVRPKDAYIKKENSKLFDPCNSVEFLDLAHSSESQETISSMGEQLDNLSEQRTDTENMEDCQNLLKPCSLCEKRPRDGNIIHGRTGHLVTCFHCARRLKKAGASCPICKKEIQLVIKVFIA
# Target sequence (Q00987 whole entry, looked up): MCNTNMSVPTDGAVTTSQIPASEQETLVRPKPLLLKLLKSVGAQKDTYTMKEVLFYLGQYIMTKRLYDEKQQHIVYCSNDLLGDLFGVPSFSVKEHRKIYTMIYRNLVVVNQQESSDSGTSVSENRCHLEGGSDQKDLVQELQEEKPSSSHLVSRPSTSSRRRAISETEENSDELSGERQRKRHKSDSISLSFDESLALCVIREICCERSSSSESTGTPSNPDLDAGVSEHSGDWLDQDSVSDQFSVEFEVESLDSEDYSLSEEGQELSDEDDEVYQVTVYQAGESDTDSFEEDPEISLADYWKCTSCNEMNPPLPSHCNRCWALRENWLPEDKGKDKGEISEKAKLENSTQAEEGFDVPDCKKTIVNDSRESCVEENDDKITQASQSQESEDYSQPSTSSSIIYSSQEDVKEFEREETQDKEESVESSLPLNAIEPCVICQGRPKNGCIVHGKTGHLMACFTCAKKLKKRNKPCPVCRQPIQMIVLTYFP
# Gli-Sufu block: Gli-Sufu pathway antagonists, primary screen, luciferase luminescence, Sufu-KO-LIGHT cells, uHTS | Sufu-KO-LIGHT fibroblasts, Gli luciferase reporter luminescence | inhibition, % at 5 µM | 340,000 tested, 0.74% active;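 active means inhibition above about 55%, limit read from the data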;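 further: 0% = DMSO-treated cells and 100% = wells with medium but no cells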
# 697 NFkB inh: inhibitors of PMA/ionomycin-induced NF-kB reporter, 697 cells, primary screen, B-cell NF-kB inhibitor project, cell-based, luminescence, uHTS | inhibition, % at 4 µM | 330,000 tested, 0.33% active | AID 435022, 2010 | 697 B-cell NF-kB luciferase reporter, 16 h; in the data active means inhibition above about 35%
# CSC inhib: cancer stem cell viability inhibitors, primary screen, luminescence; cancer stem cell-like cells viability; inhibition, % at 7.5 µM; 300,000 tested, 1.1% active; in the data active means inhibition above about 75%; tested in HMLE shEcad cells
# Beta apoptosis: inhibitors of cytokine-induced beta cell apoptosis, primary screen, luminescence; INS-1E cytokine-induced death, ATP luminescence, 48 h; percent of positive-control rescue, neutral wells zero; protection from apoptosis, % (concentration not given with the values); 300,000 tested, 0.8% active; AID 435005, 2010;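 active means Every replicate reaches about 75%, or at least half do and their mean reaches it too, limit read from the data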;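 further: 0% = cytokine-treated negative control wells and 100% = positive control rescue; higher means more ATP so stronger rescue from cytokine killing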
# Mdm2 MdmX conf: Mdm2-MdmX complex disruptors, retested hits, confirmation, luminescence, single concentration; AID 489028, 2010; inhibition, % at 8 µM; shares compounds with Mdm2-MdmX inh; 10,000 tested, 55% active; Mdm2-MdmX binding, luminescent assay; in the data active means inhibition above about 40%
# FLuc counter: full-length luciferase signal inhibition, confirmation, counter-screen for Mdm2/MdmX interaction inhibitor project, cell-based, single concentration, SaOS-2; shares compounds with Mdm2-MdmX inh; SaOS-2 full-length luciferase counterscreen, luminescence; inhibition, % at 8 µM; 6,200 tested, 77% active; AID 504607, 2011;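 active means mean inhibition at 8 µM reaching about 37%, which flags the compound as non-specific, limit read from the data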;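 further: p53-null SaOS-2 cells with luciferase driven by a doxycycline-inducible promoter; compound on cells about two nights before reading with doxycycline added after day one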
# Numbers without * were called inactive; / = not tested or not shown; ! = a repeat was not active. Only some compounds are listed: those with a hit (about 4.5% of all), similar ones and a draw of the others.
SMILES,Jurkat NFkB inh,Mdm2-MdmX inh,Gli-Sufu block,697 NFkB inh,CSC inhib,Beta apoptosis,Mdm2 MdmX conf,others
CC(=O)c1cccc(OCC(O)CN2CCN(C(=O)c3ccco3)CC2)c1 (stereo not drawn),7,-6,3,11,-9,-1,/,
COc1cc(-c2cc3nc4ccccc4n3c(N)c2C#N)cc(OC)c1OC,13,77*,28,28,26,3,64*,FLuc counter=93*
O=C(NCCC(NS(=O)(=O)OCC(Cl)(Cl)Cl)c1ccccc1)C(F)(F)F (stereo not drawn),-15,-5,0,-31,9,-1,/,
COCCn1c(SCC(=O)Nc2ccc(F)cc2F)nc2c([nH]c3ccccc32)c1=O,-14,55*,4,-13,-6,37,53*,FLuc counter=14
CN(CC(=O)Nc1cccc(F)c1)C(=O)C1CCC(C(=O)N(C)CC(=O)Nc2cccc(F)c2)CC1 (stereo not drawn),/,/,-4,/,/,/,/,
O=[N+]([O-])c1ccc(-c2ccc(/C=N/Nc3nc(NCc4ccccc4)nc(N4CCOCC4)n3)o2)cc1,1,100*,30,-12,14,26,90*,FLuc counter=54*
CCCCOc1cccc(C(=O)N(Cc2ccccc2)C2CCS(=O)(=O)C2)c1 (stereo not drawn),20,-11,2,-8,-14,3,/,
Oc1ccc(COCc2ccccc2)c2cccnc12,-14,80*,-12,-67,73,99*,54*,FLuc counter=29
Cc1cc(C)n(CCCN2CCC(C(=O)Nc3cccc(-c4cccc(F)c4)c3)CC2)n1,22,58*,32,-12,1,-7,56*,FLuc counter=74*
O=C(NCc1ccccc1OC(F)(F)F)C1CCC(=O)N(C2CC2)C1 (stereo not drawn),3,0,-3,4,/,-7,/,
CCC(NC(=O)NCc1ccc2c(c1)OCO2)(C(F)(F)F)C(F)(F)F,0,3,-8,14,4,-3,/,
O=C(NC(=S)Nc1nc(-c2cccc([N+](=O)[O-])c2)cs1)c1ccccc1Cl,-12,-3,2,-46,18,1,/,
O=C(O/N=C(\c1ccccc1)c1ccccn1)c1cccc2ccccc12,5,87*,-5,-3,-6,-6,29,
Cc1ccc(N(CC(=O)NCc2ccc(F)cc2)S(=O)(=O)c2c(C)nn(C)c2C)cc1,1,64*,25,8,-5,20,63*,FLuc counter=63*
O=C1CCN(Cc2ccccc2)C(=S)N1,/,/,1,/,/,/,/,
COc1cccc(NC(=S)N2CCN(C(c3ccccc3)c3ccccc3)CC2)c1,-9,79*,18,-61,21,-20,42*,FLuc counter=68*
CCc1nnc(SC(C)C(=O)Nc2nccs2)n1C (stereo not drawn),8,27,-10,7,-8,-2,/,
CC(Oc1ccc(S(=O)(=O)N2CCCC2)cc1[N+](=O)[O-])C(=O)NC1(C#N)CCCCC1 (stereo not drawn),-11,11,2,6,30,5,/,
O=C(CCn1cnc(-c2ccccc2)c1-c1ccccc1)N/N=C/c1ccccc1O,26,76*,0,-14,67,38,69*,FLuc counter=26
Cc1cc(C(=O)CN2C(=O)c3ccccc3C2=O)c(C)n1C1CC1,1,6,-21,-64,-8,12,/,
COC(=O)CCCCCCCCCC[N+]1(C)CCCCC1,2,13,2,0,-7,-4,/,
O=C(CCl)N(c1ccccc1)c1c[nH]c2ccccc12,-13,100*,0,2,59,-32,99*,FLuc counter=52*
CCc1nn(CC(=O)NCCCc2ccccc2)c(=O)c2cc3cc(F)ccc3n12,18,56*,3,-5,-17,-1,-1,
COc1ccc(C(=O)C(C)OC(=O)COc2ccccc2)cc1 (stereo not drawn),1,18,2,23,1,-6,/,
CC(C)C[C@H](NC(=O)c1nc[nH]c1C(=O)NC(c1ccccc1)c1ccccc1)C(=O)OCc1ccccc1,24,51*,-7,14,18,-9,11,
SMILES,Jurkat NFkB inh,Mdm2-MdmX inh,Gli-Sufu block,697 NFkB inh,CSC inhib,Beta apoptosis,Mdm2 MdmX conf,others
COc1ccc(C(=O)/C=C2\Sc3ccccc3N2C)cc1,-143,-179,-109,-150,2,10,/,
CN(C)CCCN(C(=O)c1ccc2c(c1)CCCC2)c1nc2ccc(F)cc2s1,-12,38,5,-38,/,11,/,
Cc1ccc(/C=N/NC(=O)c2c(-c3ccccc3)noc2C)c(O)c1,-19,65*,/,-70,51,93*,62*,FLuc counter=31
C(=C\c1ccco1)/c1nc2ccccc2[nH]1,11,-30,/,-3,6,-1,/,
COc1ccc(N(C)S(=O)(=O)c2cccc(C(=O)Nc3nc4ccccc4[nH]3)c2)cc1,4,29,7,7,10,26,/,
CN(C)CCC(O)(c1ccccc1)c1ccccc1Cl (stereo not drawn),/,/,15,/,/,/,/,
COc1ccc(C2c3c(ncn(CCN4CCOCC4)c3=N)Oc3ccc4ccccc4c32)cc1 (stereo not drawn),-8,71*,25,-20,26,-1,55*,FLuc counter=65*
Cc1cccc(C(=O)CC(=O)c2cc(Cl)ccc2O)c1,7,62*,6,-37,32,44,58*,FLuc counter=39*
Cc1cc2c(cc1C)N(C(=O)CSc1nncn1C)C(C)(C)c1ssc(=S)c1-2,30,18,2,-3,7,3,/,
CCOC(=O)c1c(C)oc2c(F)c(F)c(F)c(F)c2c1=O,-4,101*,2,-2,90*,/,36,
COc1ccccc1NC(=S)N(Cc1cccnc1)Cc1ccccc1Cl,2,9,4,0,-3,1,/,
COC(=O)c1ccc(OCC2c3cc(OC)c(OC)cc3CCN2C(=O)c2ccco2)cc1 (stereo not drawn),45,53*,6,9,/,-10,43*,FLuc counter=71*
CC(=O)c1ccc(Nc2nc3ccccc3nc2NS(=O)(=O)c2cccs2)cc1,-8,60*,10,9,35,33,28,
CC(=O)c1cccc(CN2CCC(n3nccc3NC(=O)c3ccc4c(c3)OCO4)CC2)c1,17,13,18,9,-4,-3,/,
Cc1cccc(/C=N/NC(=O)c2cc(C3CC3)nc3ccccc23)n1,11,8,-1,11,-23,2,/,
